In the library only some 17% were active in any assay of this set; here they are far more common.
DT40 TDP1 no CPT: qHTS for Inhibitors of human tyrosyl-DNA phosphodiesterase 1 (TDP1): qHTS in cells in absence of CPT. DT40 Tdp1-/- hTDP1 cells, no CPT, ATP luminescence, 48 h. Potency, µM (top dose mostly 46.2 µM), without a hit: at the highest dose activity change, negative = growth inhibition, hits mostly inhibitors. actives 15% (n = 420,000); note: % is set by controls: 0 for no effect and ±100 for the full control effect; nearly all actives have a fitted effect of over 55% in size
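Cells were dispensed at 400 per well, compounds added by pin tool, plates incubated ≥48 hr at 37 °C, then CellTiter-Glo added for 30 min at room temperature before luminescence reading. Line: DT40 Tdp1-/- complemented with hTDP1; camptothecin omitted.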
ClpP mod: qHTS Assay for Activators of ClpP | ATP-dependent Clp protease proteolytic subunit (Bacillus subtilis (strain 168)), P80244 | purified B. subtilis ClpP, FRET peptide cleavage, 20 min | Potency, µM (doses to about 57.5 µM), for inactives: at the highest dose activity change, negative = active | actives 1.9% (n = 340,000); active = well fitted falling curve with a large enough effect; inconclusive = small, poorly fitted or top-dose-only effect; inactive = no such curve, though single readings can be large or run the other way; note: the source files actives as falling curves though it sought activators and does not explain the sign; nearly all actives have a fitted effect of over 65% in size
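FRET quenching reversal measured ClpP activation: 10 microg/mL B. subtilis ClpP at pH 8 with the FRET-FV decapeptide, read at 430 nm after 320 nm excitation. The 20-min minus 0-min signal was scaled between DMSO/no-enzyme wells and ADEP (5.8 microM final).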
TDP1 cell CPT: growth inhibition of DT40 Tdp1-/-;hTDP1 cells with camptothecin (screen for TDP1 inhibitors); actives 12% (n = 420,000); AID 686979; chicken DT40 Tdp1-/-;hTDP1 cells + 20 nM CPT, ATP luminescence, 48 h; Potency, µM (series often up to 46.2 µM), for inactives: at the top dose activity change, negative = growth inhibition, most hits filed as inhibitors; note: % is set by controls: 0 for no effect and ±100 for the full control effect; nearly all actives have a fitted effect of over 55% in size
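Chicken DT40 Tdp1-/- cells complemented with human TDP1, 400 cells/well, exposed to compounds plus 20 nM camptothecin for at least 48 h at 37 C; viability read as ATP content by CellTiter-Glo luminescence.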
TDP1 block: blocks human tyrosyl-DNA phosphodiesterase 1 | Q9NUW8 | recombinant TDP1, AlphaScreen DNA substrate cleavage | Potency, µM (top dose mostly 130 µM), without a hit: top-dose activity change, negative = inhibition, hits mostly inhibitors | actives 0.28% (n = 350,000) | AID 485290; note: % is set by controls: 0 for no effect and ±100 for the full control effect; nearly all actives have a fitted effect of over 40% in size
Target sequence (Q9NUW8 whole entry, looked up): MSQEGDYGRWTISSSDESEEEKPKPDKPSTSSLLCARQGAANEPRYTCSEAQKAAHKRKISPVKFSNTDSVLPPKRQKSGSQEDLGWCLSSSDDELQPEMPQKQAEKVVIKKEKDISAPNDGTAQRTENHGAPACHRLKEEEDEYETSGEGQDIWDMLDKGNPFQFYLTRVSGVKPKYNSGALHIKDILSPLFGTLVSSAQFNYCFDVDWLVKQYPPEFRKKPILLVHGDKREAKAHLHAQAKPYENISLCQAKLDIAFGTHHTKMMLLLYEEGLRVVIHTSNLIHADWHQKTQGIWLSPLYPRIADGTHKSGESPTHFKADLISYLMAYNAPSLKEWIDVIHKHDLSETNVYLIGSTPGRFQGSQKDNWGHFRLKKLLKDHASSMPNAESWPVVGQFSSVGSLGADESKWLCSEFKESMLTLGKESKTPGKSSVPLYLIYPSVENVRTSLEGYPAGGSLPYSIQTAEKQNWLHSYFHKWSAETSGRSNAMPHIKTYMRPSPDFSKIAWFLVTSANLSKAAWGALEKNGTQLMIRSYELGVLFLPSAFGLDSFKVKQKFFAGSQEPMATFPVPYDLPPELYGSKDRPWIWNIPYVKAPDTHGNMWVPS
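Steps: enzyme plus compound, 15 min RT; add biotin/phosphotyrosine-FITC oligonucleotide (15 nM final), react 5 min; add donor/acceptor beads (10 ug/ml final), 10 min; read AlphaScreen. Tdp1 at 1 nM final.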
Active calls of the source: *; ? = inconclusive; / = not tested or not shown; [ ] = dose if it differs, or a comment. Unless noted, calls come from the whole dose curve; as a rule, active = well fitted curve in the direction sought with a large enough effect; inconclusive = small, poorly fitted or top-dose-only effect, or another doubt; inactive = no such curve, though single readings can be large; an effect the other way counts as inactive or inconclusive. Potency is the fitted concentration of half-maximal effect.

SMILES	DT40 TDP1 no CPT	ClpP mod	TDP1 cell CPT	TDP1 block
O=C(CCc1nc2ccccc2c(=O)[nH]1)N1CCN(C/C=C/c2ccccc2)CC1	6.5µM*	-1%	7.3µM*	-3%
O=C1CC(Sc2nnnn2C2CCCCC2)C(=O)N1c1ccccc1 (stereo not drawn)	4.1µM*	0%	2.9µM*	0%
Cc1cc(C)c(S(=O)(=O)Nc2ccccc2)c(C)c1	?	-1%	?	/
CCC(=O)N/N=C(\C)CC(=O)Nc1ccccc1-c1ccccc1	-13%	2%	-11%	3%
COc1ccc(C)cc1S(=O)(=O)NCC(c1cccs1)S(=O)(=O)c1ccc(C)cc1 (stereo not drawn)	?	1%	23µM*	0%
C[C@H](CN1CCCC1)C(=O)c1ccc(C(F)(F)F)cc1	-4%	/	6%	/
CCS(=O)(=O)Nc1ccc(-c2nc3cccnc3s2)cc1	?	3%	?	/
N=c1c2c(-c3ccccc3)c(-c3ccccc3)n(Cc3ccco3)c2ncn1CCCO	23µM*	/	13µM*	3%
O=C(CCS(=O)(=O)c1cc(Br)cc2c1N(C(=O)C1CC1)CC2)N1CCN(c2ccc(F)cc2)CC1	?	-1%	?	2%
COc1ccc(CCNC(=O)CCC(=O)n2ncc3ccc(Cl)cc32)cc1OC	-1%	1%	-29%	/
Cc1cccc(C(=O)NCc2nc(-c3cccc(NC(=O)C4CCCN(C)C4)c3)oc2C)n1 (stereo not drawn)	?	/	9%[9.04 µM]	/
O=C(NNC1=Nc2ccccc2SC1)c1ccc(F)cc1	23µM*	-1%	?	7%
O=C(COC(=O)C1COc2ccccc2O1)c1ccccc1 (stereo not drawn)	4%	-1%	-6%	/
COc1ccccc1CN(C)CC(=O)Nc1ccc(Cl)cc1C(F)(F)F	15µM*	-2%	21µM*	-5%
CC(C)Oc1ccc(OCCn2c(S(=O)(=O)O)nc3c(N)ncnc32)cc1	5%	-3%	2%	/
Cc1ccsc1CCN1C(=O)N(c2ccccc2)C(=O)C1CC(=O)Nc1ccc(F)cc1 (stereo not drawn)	15µM*	1%	?	1%
CN(N=O)c1ccc2c(c1)Cc1ccccc1-2	?	0%	-28%	/
CCC(=O)NCCc1sc2nc(-c3ccc(OC)cc3)nn2c1C	?	0%	-25%	-5%
CCOC(=O)C(NC(C)=O)C(O)c1ccc([N+](=O)[O-])cc1 (stereo not drawn)	0%	/	-2%	5%
COc1ccccc1/C=C/CN1CCN(Cc2ccc(F)cc2)C(CCO)C1 (stereo not drawn)	18µM*	0%	?	1%
COC(=O)C1(c2ccccc2)NC(c2ccc(O)cc2)C2C(=O)N(c3ccc4c(c3)OCO4)C(=O)C21 (stereo not drawn)	-5%	-3%	-21%	/
CCCC(=O)NCC(c1ccc2c(c1)OCO2)N1CCOCC1 (stereo not drawn)	0%	0%	1%	8%
O=C(CSc1nc2ccccc2c(=O)n1Cc1ccco1)c1ccccc1	21µM*	-2%	16µM*	-2%
COc1cccc(-c2cc(NCc3ccccc3OC)ncn2)c1	?	/	4.1µM*	/
CCCN1CCC(C(=O)NC(c2ccc(F)cc2)c2ncccc2C)CC1 (stereo not drawn)	-26%	0%	?	/
SMILES	DT40 TDP1 no CPT	ClpP mod	TDP1 cell CPT	TDP1 block
OCC#Cc1ncc(C(F)(F)F)cc1Cl	7.3µM*	2%	5.2µM*	0%
CCN(c1ccccc1C(=O)O)S(=O)(=O)c1ccc2[nH]c(=O)[nH]c2c1	2%	-23%	-3%	/
CC(NC(=O)CN1CCN(S(=O)(=O)c2ccc(Br)cc2)CC1)c1ccccc1 (stereo not drawn)	-26%	-2%	0%	-3%
Cc1cccc(NC(=O)c2cnn(-c3ccccc3)c2-n2cccc2)c1C	?	-5%	16µM*	5%
COC(=O)c1ccc(-c2nc3ccccc3[nH]2)cc1	23µM*	57%	?	3%
Cn1c(=O)[nH]c(=O)c2c1nc(CN1CCN(c3cccc(Cl)c3)CC1)n2CCN1CCOCC1	?	-1%	4%	3%
OC(c1ccccc1)(c1ccccc1)C1CCN(CCCOc2ccccc2Cl)CC1	16µM*	1%	21µM*	/
Cc1ccc(-n2nc3c(N4CCC(C(=O)NCCc5ccccc5C)CC4)nnc(C)c3c2C)cc1	5.8µM*	4%	16µM*	5%
COc1ccc(CCNc2c(C)c(C)nc3ncnn23)cc1	2.6µM*	-8%	2.3µM*	1%
CC1CN(C(=O)N2CCC(C(=O)NCc3ccco3)CC2)c2ccccc2O1 (stereo not drawn)	-19%	-1%	5%	10%
Cc1ccc(C2c3c(oc4cc(C)c(C)cc4c3=O)C(=O)N2CCCN2CCOCC2)cc1 (stereo not drawn)	?	-2%	?	3%
CCOc1ccc(NC(=O)CN(C)C(=O)c2sc3ccccc3c2Cl)cc1OCC	?	1%	-27%	/
CCOC(=O)c1cccc(NC(=O)c2oc3c(c2C)-c2nn(CC)cc2CC3)c1	?	-27%	?	4%
Cc1c(C)c2ccc(OCC(=O)N3CCN(C(=O)C4COc5ccccc5O4)CC3)cc2oc1=O (stereo not drawn)	2.3µM*	4%	?	1%
CC(=O)Nc1cccc(NC(=O)Cn2cnc3c(oc4ccccc43)c2=O)c1	-17%	0%	-17%	6%
O=C(NC(=S)NCc1cccnc1)c1cc(Br)ccc1Cl	-14%	-1%	-12%	1%
Cc1onc(-c2c(Cl)cccc2Cl)c1C(=O)N=C(N)N1CC(C)OC(C)C1 (stereo not drawn)	?	/	-1%	4%
CC1CCN(c2nc3c(c(=O)n(C)c(=O)n3C)n2CCSc2nc3ccccc3o2)CC1	/	/	/	3%
CCCCOc1ncnc2c1[nH]c1ccc(C)cc12	21µM*	/	?	-4%
COC(=O)c1cc2c(ccn2-c2ccc(F)cc2)n1Cc1ccc(OC)cc1	-4%	22µM*	2%	-6%

Screening results: PubChem BioAssay, National Center for Advancing Translational Sciences (NCATS)
